Compounds with a hit are over-represented: about 1.8% of the library has one in this group of screens.
GC-B act = human GC-B receptor activators, primary screen, HEK293 GC-B cells, cGMP TR-FRET, EC30 CNP; Atrial natriuretic peptide receptor 2 (Homo sapiens), P20594; 0% at EC30 CNP, 100% saturating CNP; activation, % at 10 µM; actives 0.11% (n = 370,000); AID 1920062, 2024;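 active = activation at 10 µM reaching about 35% in either raw or pattern-adjusted values, limit read from the data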
HTR2A ag = mouse Htr2a agonists via beta-arrestin recruitment, primary screen, cell-based, luminescence. 5-hydroxytryptamine receptor 2A (Mus musculus), P35363. CHO-K1 mHTR2A beta-arrestin complementation; percent of 30 µM serotonin response. activation, % at 7.6 µM. actives 0.66% (n = 360,000). AID 624169, 2012;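 active = activation above a run cutoff, the mean activation of all tested compounds plus 3 SD, cut at about 14% in these data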
MsrA inh = bovine MsrA enzyme inhibitors, primary screen, biochemical, absorbance, HTS; actives 0.75% (n = 360,000); Methionine sulfoxide reductase A (Bos taurus); purified bovine MsrA, absorbance read-out; inhibition, % at 15.5 µM
bovine MsrA act = bovine MsrA enzyme activators, primary screen, biochemical, absorbance, HTS. purified bovine MsrA, absorbance read-out. actives 0.3% (n = 360,000). Methionine sulfoxide reductase A (Bos taurus). activation, % at 10.6 µM. AID 602163, 2012; in the data active = activation above about 7.5%
NPR1 activator = GC-A stimulated cGMP production enhancers – HEK293 GC-A cells, cGMP TR-FRET, EC30 ANP, primary screen; 0% at EC30 ANP, 100% saturating ANP; activation, % at 10 µM; actives 0.14% (n = 370,000); AID 1671463, 2021; in the data active = activation above about 40%
Target sequence (P16066 whole entry, looked up): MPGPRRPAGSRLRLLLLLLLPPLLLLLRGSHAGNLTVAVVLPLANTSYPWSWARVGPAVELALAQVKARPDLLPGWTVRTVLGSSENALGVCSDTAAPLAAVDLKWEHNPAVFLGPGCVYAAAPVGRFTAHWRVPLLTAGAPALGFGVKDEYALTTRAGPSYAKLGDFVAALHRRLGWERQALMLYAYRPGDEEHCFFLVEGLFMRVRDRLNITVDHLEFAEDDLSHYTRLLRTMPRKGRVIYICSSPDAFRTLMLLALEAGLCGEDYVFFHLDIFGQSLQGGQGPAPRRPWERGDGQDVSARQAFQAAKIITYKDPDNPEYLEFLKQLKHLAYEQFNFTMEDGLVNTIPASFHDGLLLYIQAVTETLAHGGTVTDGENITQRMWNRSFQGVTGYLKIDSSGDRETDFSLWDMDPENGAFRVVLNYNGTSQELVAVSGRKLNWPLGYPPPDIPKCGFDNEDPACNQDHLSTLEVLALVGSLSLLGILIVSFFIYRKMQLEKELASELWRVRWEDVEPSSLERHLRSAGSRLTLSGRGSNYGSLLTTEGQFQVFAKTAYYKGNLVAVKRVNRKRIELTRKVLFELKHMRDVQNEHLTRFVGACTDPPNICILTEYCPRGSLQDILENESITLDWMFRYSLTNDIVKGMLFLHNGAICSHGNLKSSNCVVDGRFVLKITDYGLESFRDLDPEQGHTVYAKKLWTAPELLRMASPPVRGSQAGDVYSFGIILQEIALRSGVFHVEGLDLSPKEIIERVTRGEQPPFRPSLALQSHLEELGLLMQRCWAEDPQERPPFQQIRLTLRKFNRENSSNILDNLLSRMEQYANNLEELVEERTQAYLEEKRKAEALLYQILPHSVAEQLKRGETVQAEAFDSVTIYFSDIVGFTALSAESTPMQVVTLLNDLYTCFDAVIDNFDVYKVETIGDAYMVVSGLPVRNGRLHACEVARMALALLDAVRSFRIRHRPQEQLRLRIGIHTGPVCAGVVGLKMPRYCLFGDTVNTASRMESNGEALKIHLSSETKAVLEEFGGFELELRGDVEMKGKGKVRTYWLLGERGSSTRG
MsrA conf = bovine MsrA inhibitors, retest, confirmation, biochemical, absorbance, HTS; shares compounds with MsrA inh; purified bovine MsrA, absorbance read-out; inhibition, % at 15.5 µM; actives 41% (n = 2,300); AID 651822, 2012;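 note: coupled to thioredoxin reductase with NADPH and selenocystamine and DMSO as substrate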
Large screens that a line does not name were inactive (follow-up assays come after a bar, where shown). Cut-off read from the data, not from the text of the source, unless noted: active = inhibition above about 4.5%; inactive = the rest.

BrC(=C\c1ccccc1)/C=N/Nc1nc(N2CCOCC2)nc(N2CCOCC2)n1	MsrA inh 5.3 | MsrA conf 4.8
COc1ccc(C(=O)Nc2cnc3ccccn3c2=O)cc1	none
COc1cc(/C=N/NC(=O)C(=O)NCc2ccco2)cc(Br)c1O	MsrA inh 6.0 | MsrA conf inactive
O=C(O)c1cc(-c2ccccc2)nc2nc(N3CCCCC3)sc12	MsrA inh 5.8 (no result: HTR2A ag, bovine MsrA act) | MsrA conf inactive
CN1/C(=C\C(=O)COC(=O)c2ccc(O)c(O)c2)C(C)(C)c2ccccc21	MsrA inh 4.8 (no result: HTR2A ag, bovine MsrA act) | MsrA conf inactive
O=C(NN=Cc1cc(Br)c(O)c(Br)c1)c1ccccc1NS(=O)(=O)c1cccs1	MsrA inh 6.1 | MsrA conf inactive
O=C(Nc1cccnc1)c1cc(-c2cccc(Br)c2)nc2ccccc12	none
O=C(Nc1ccc2c(c1)OCCO2)Nc1ccc2c(c1)OCO2	none
Cc1cc(C)c(S(=O)(=O)/N=C2\C=C(Nc3ccc(C(=O)O)cc3)C(=O)c3ccccc32)c(C)c1	MsrA inh 19 | MsrA conf 21
COc1ccc2c(c1)CN1C(=O)N(CC(C)C)S(=O)(=O)CC21 (stereo not given)	none (no result: HTR2A ag, MsrA inh, bovine MsrA act)
COc1ccc(/C=C2\Oc3cc(OCC(=O)N4CCC[C@H]4C(=O)O)ccc3C2=O)c(OC)c1	none (no result: GC-B act, MsrA inh, NPR1 activator)
BrC(/C=C\c1ccccc1)=N/Nc1nc(N2CCOCC2)nc(N2CCOCC2)n1	MsrA inh 6.7 | MsrA conf 4.6
N#C/C(=C\c1ccccc1C(F)(F)F)C(=O)Nc1ccccc1	none
CCOC(=O)c1ccc2c(c1)n(CCCS(=O)(=O)[O-])c(/C=C/c1ccc(Cl)cc1)[n+]2CC	MsrA inh 5.6 | MsrA conf 5.4
O=C(CCc1ccccc1)N[C@H]1[C@H](OC(=O)c2ccc3ccccc3n2)CCC[C@@]12C(=O)N(Cc1ccccc1)c1ccccc12	none (no result: HTR2A ag, MsrA inh, bovine MsrA act)
CCCc1c(C(=O)N/N=C/c2ccc(C)o2)nnn1-c1nonc1N	MsrA inh 5.0 | MsrA conf 4.6
COc1cccc(/C=C2\Oc3cc(OCC(=O)N4CCC[C@H]4C(=O)O)ccc3C2=O)c1	MsrA inh 5.7 | MsrA conf 5.9
COc1ccc(NC(=S)NCc2cccs2)cc1	none
Cc1ccc(OCC(=O)Nc2sc3c(c2C#N)CC(C)(C)NC3(C)C)cc1	none
CN(C)CC(=O)N[C@@H]1C[C@@H]2O[C@@H](CO)CC[C@@H]2O[C@@H]1CCc1ccc(C2=CCCCC2)cc1	none (no result: HTR2A ag, MsrA inh, bovine MsrA act)
CCn1c(Sc2nc(C)nc3scc(-c4cccs4)c23)n[nH]c1=O	MsrA inh 10 | MsrA conf 10.0
O=C(Nc1cccc(C(=O)O)c1)/C(=C\c1ccc2c(c1)OCO2)NC(=O)c1ccccc1Cl	MsrA inh 5.5 | MsrA conf inactive
Cc1ccc2oc(-c3ccco3)cc(=O)c2c1	MsrA inh 7.7 | MsrA conf 5.4
Nc1ncc([N+](=O)[O-])cc1Br	MsrA inh 5.4 | MsrA conf inactive
C=CCn1c(O)c(CN2CCCCC2)c(C)c(C#N)c1=O	none
O=C(NC1CC1)c1ccc(NS(=O)(=O)c2ccccc2)cc1	none
O=C1C(=O)N(CCCn2ccnc2)C(c2ccc(Cl)cc2)/C1=C(\O)c1ccc2c(c1)OCCO2 (stereo not given)	MsrA inh 9.1 | MsrA conf inactive
Cn1c(SCC2CCCCC2)nnc1-c1ccco1	none (no result: HTR2A ag, MsrA inh, bovine MsrA act)
COc1ccc(CN(Cc2ccc(OC)cc2)S(=O)(=O)c2ccc(-n3cnnn3)c(C)c2)cc1	none
COC[C@@H]1CCCN1c1cccc2c1S(=O)(=O)N1CC[C@@H](C1)O2	none (no result: HTR2A ag, MsrA inh, bovine MsrA act)
CC1(C)CC(=O)c2sc(NS(=O)(=O)Cc3ccccc3)nc2C1	MsrA inh 5.3 | MsrA conf inactive
CC1C=CC=CCCC=CC=CC=CC=CC(OC2O[C@H](C)[C@@H](O)[C@H](N)[C@@H]2O)CC(O)C(C(=O)O)C(O)CC(=O)CC(O)C(O)CCC(O)CC(O)CC(O)CC(=O)OC(C)C(C)C1O (stereo not given in full)	none (no result: HTR2A ag, MsrA inh, bovine MsrA act)
COc1ccccc1NS(=O)(=O)c1ccc(N/N=C(\C)C(C)C)c([N+](=O)[O-])c1	MsrA inh 9.2 (no result: HTR2A ag, bovine MsrA act) | MsrA conf inactive
COC(=O)[C@]12C[C@H](CC(=O)N3CCCC3)C(=O)N(CCc3ccc(OC)c(OC)c3)C1=C[C@H](C(C)C)O[C@@H]2C1CC1	none (no result: HTR2A ag, MsrA inh, bovine MsrA act)
COc1ccc(NC(=O)C2CC(=O)N/C(=N/N=C/c3ccco3)S2)cc1 (stereo not given)	MsrA inh 5.1 | MsrA conf 5.1
O=c1nc(N/N=C/c2ccccn2)cn[nH]1	MsrA inh 4.7 | MsrA conf inactive
CC(C)(C)OC(=O)NCc1ccccc1/C=C/S(=O)(=O)NC1CCCC1	none (no result: HTR2A ag, MsrA inh, bovine MsrA act)
O=c1c(-c2ccccc2)coc2c(CN3CCCC3)c(O)ccc12	MsrA inh 5.5 | MsrA conf inactive
CCOC(=O)C(C(=O)Nc1ccccn1)C1CCCCC1 (stereo not given)	none
O=C(O)c1ccc(N/N=C/c2c[nH]c3ccccc23)cc1	MsrA inh 5.6 | MsrA conf 6.1
CCCCCCNC(=O)C1CSCCS(=O)(=O)N1Cc1ccc(C)cc1 (stereo not given)	none (no result: HTR2A ag, MsrA inh, bovine MsrA act)
COc1ccc(CN2C/C(=C/c3ccccc3)N3C(=O)C[C@@H](c4ccc5ccccc5c4)N=C23)c(OC)c1	none (no result: HTR2A ag, MsrA inh, bovine MsrA act)
O=C(N/N=C\c1c[nH]c2ccccc12)c1ccc(O)cc1	MsrA inh 5.3 | MsrA conf inactive
Cc1ccccc1NC(=O)Nc1ccc2c(c1)C(=O)N(C)[C@H]1CC[C@H](CC(=O)NCC3CC3)O[C@@H]1CO2	none (no result: HTR2A ag, MsrA inh, bovine MsrA act)
Cc1ccc(Cl)cc1NC1=C/C(=N\S(=O)(=O)c2cccs2)c2ccccc2C1=O	MsrA inh 5.6 | MsrA conf 8.2
CCN(CC)S(=O)(=O)c1ccc(N=Cc2c(C)c(C#N)c(=O)n(C)c2O)cc1	MsrA inh 5.1 | MsrA conf 7.3
CC(C)(C)C(=O)Nc1sc2c(c1C#N)CCC2	MsrA inh 5.9 | MsrA conf 4.7
CN(C)c1ccc(-c2nc3ccccc3c(=O)[nH]2)cc1	MsrA inh 6.0 | MsrA conf inactive
Cc1cccc(NC(=O)C2CCN(c3ncccn3)CC2)c1C	none (no result: HTR2A ag, MsrA inh, bovine MsrA act)
O=C(Nc1ccccc1)c1cnc2n(c1=O)CCS2	none
Cc1nn(C)cc1/C=C/C(=O)c1cccs1	MsrA inh 5.4 | MsrA conf inactive
COC(=O)[C@H](C(C)C)N(Cc1cn(Cc2ccc(C)cc2)nn1)S(=O)(=O)c1ccccc1Br	none (no result: HTR2A ag, MsrA inh, bovine MsrA act)
COCCN(C(=O)c1ccc(-c2ccc([N+](=O)[O-])cc2)o1)c1c(N)n(CC(C)C)c(=O)[nH]c1=O	MsrA inh 4.7 | MsrA conf 4.6
O=S(=O)(NC1=NCCCCC1)c1ccc(F)cc1F	none
Cc1ccc(N/N=C/c2c(C)c(C#N)c(=O)n(C)c2O)cc1C	MsrA inh 5.9 | MsrA conf 6.6
CCS(=O)(=O)CCSc1nc2ccccc2o1	MsrA inh 6.1 | MsrA conf inactive
